Test [1] in a line: Quantitative High-Throughput drug screen in 47 multiple myeloma cell lines against the NCATS MIPE library collection: ARD_JJKsccE7 cell viability assay (AID 1918929). The procedure, abridged:
(§1)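 Relative luminescence from CellTiter-Glo served as the viability signal, referenced to DMSO-treated (100%) and cell-free medium (0%) controls. Treatment lasted 48 hours at 37C with 500 cells per well.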

Test [2] in a line: Quantitative High-Throughput drug screen in 47 multiple myeloma cell lines against the NCATS MIPE library collection: Karpas620_DSMZ cell viability assay (AID 1918959). Note: nearly all actives have a fitted effect of over 30% in size. The procedure, abridged: (§2)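 Inhibition of cell viability is measured here. Each line was plated at 500 cells per well, treated with MIPE 4.0 drugs, kept 48 hours at 37C, then assayed for ATP content by CellTiter-Glo luminescence.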

Test [3] is described as follows: Quantitative High-Throughput drug screen in 47 multiple myeloma cell lines against the NCATS MIPE library collection: KHM11_PLB cell viability assay (AID 1918962). Note: nearly all actives have a fitted effect of over 35% in size. The procedure, abridged: as §2
Test [4] in a line: Quantitative High-Throughput drug screen in 47 multiple myeloma cell lines against the NCATS MIPE library collection: INA6_PLB cell viability assay (AID 1918965; note: nearly all actives have a fitted effect of over 55% in size). The procedure, abridged: (§3)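 qHTS of the MIPE 4.0 collection: 500 myeloma cells/well, 48 h drug exposure at 37C in 5% CO2, then CellTiter-Glo for 5 min at room temperature before luminescence reading.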
Test [5] can be described thus: Quantitative High-Throughput drug screen in 47 multiple myeloma cell lines against the NCATS MIPE library collection: KMS27_JCRB cell viability assay (AID 1918970). Note: nearly all actives have a fitted effect of over 30% in size. The procedure, abridged: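 KMS27_JCRB myeloma cells, 500 per well, exposed 48 h at 37 C, 5% CO2 to MIPE 4.0 compounds. Viability from ATP by CellTiter-Glo luminescence, normalized to DMSO (100%) and medium-only (0%) wells.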

Test [6] is described as follows: Quantitative High-Throughput drug screen in 47 multiple myeloma cell lines against the NCATS MIPE library collection: KMS26_JCRB cell viability assay (AID 1918975). Note: nearly all actives have a fitted effect of over 45% in size. The procedure, abridged: as §2
Test [7] is described as follows: Quantitative High-Throughput drug screen in 47 multiple myeloma cell lines against the NCATS MIPE library collection: KMM1_JCRB cell viability assay (AID 1918960). Note: nearly all actives have a fitted effect of over 30% in size. The procedure, abridged: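 Luminescence from CellTiter-Glo, taken after 5 min at room temperature, reports cellular ATP as viability. Cells (500 per well) had been treated 48 h at 37 °C with MIPE 4.0 compounds, scaled between DMSO and medium-only controls.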

Test [8] is described as follows: Quantitative High-Throughput drug screen in 47 multiple myeloma cell lines against the NCATS MIPE library collection: Karpas417_ECACC cell viability assay (AID 1918961). The note with it: Karpas417 myeloma viability, CellTiter-Glo ATP luminescence, 48 h; viability (% of DMSO): at 45.8 µM (top of the series). The procedure, abridged: as §3
The nature of test [9]: Quantitative High-Throughput drug screen in 47 multiple myeloma cell lines against the NCATS MIPE library collection: H1112_PLB cell viability assay (AID 1918967; note: nearly all actives have a fitted effect of over 30% in size). The procedure, abridged:
as §1

Test [10] is described as follows: Quantitative High-Throughput drug screen in 47 multiple myeloma cell lines against the NCATS MIPE library collection: KMS12PE_JCRB cell viability assay (AID 1918972). Note: nearly all actives have a fitted effect of over 30% in size. The procedure, abridged:
as §3

A short description of test [11]: Quantitative High-Throughput drug screen in 47 multiple myeloma cell lines against the NCATS MIPE library collection: NCIH929_DSMZ cell viability assay (AID 1918978). Note: nearly all actives have a fitted effect of over 35% in size. The procedure, abridged: (§4)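 Viability after 48 h drug exposure was measured as ATP-dependent luminescence. Cells, 500 per well, sat at 37 °C under 5% CO2; DMSO wells set 100%, media-only wells 0%.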

Test [12] in a line: Quantitative High-Throughput drug screen in 47 multiple myeloma cell lines against the NCATS MIPE library collection: JIM1_ECACC cell viability assay (AID 1918964). The procedure, abridged:
as §1

Test [13] can be described thus: Quantitative High-Throughput drug screen in 47 multiple myeloma cell lines against the NCATS MIPE library collection: JJN3_DSMZ cell viability assay (AID 1918966; note: nearly all actives have a fitted effect of over 50% in size). The procedure, abridged:
as §1

The nature of test [14]: Quantitative High-Throughput drug screen in 47 multiple myeloma cell lines against the NCATS MIPE library collection: Karpas25_ECACC cell viability assay (AID 1918968; note: nearly all actives have a fitted effect of over 35% in size). The procedure, abridged: as §1
A short description of test [15]: Quantitative High-Throughput drug screen in 47 multiple myeloma cell lines against the NCATS MIPE library collection: KMS12BM_JCRB cell viability assay (AID 1918971). Note: nearly all actives have a fitted effect of over 35% in size. The procedure, abridged: as §2
Test [16] in a line: Quantitative High-Throughput drug screen in 47 multiple myeloma cell lines against the NCATS MIPE library collection: KMS20_JCRB cell viability assay (AID 1918973). Note: nearly all actives have a fitted effect of over 45% in size. The procedure, abridged: as §1
Test [17] is described as follows: Quantitative High-Throughput drug screen in 47 multiple myeloma cell lines against the NCATS MIPE library collection: MMM1_PLB cell viability assay (AID 1918976). Note: nearly all actives have a fitted effect of over 35% in size. The procedure, abridged:
as §4

The nature of test [18]: Quantitative High-Throughput drug screen in 47 multiple myeloma cell lines against the NCATS MIPE library collection: MOLP8_DSMZ cell viability assay (AID 1918977). Note: nearly all actives have a fitted effect of over 45% in size. The procedure, abridged: as §4
A short description of test [19]: Quantitative High-Throughput drug screen in 47 multiple myeloma cell lines against the NCATS MIPE library collection: JIM3_ECACC cell viability assay (AID 1918963; note: nearly all actives have a fitted effect of over 35% in size). The procedure, abridged: as §2
Test [20] in a line: Quantitative High-Throughput drug screen in 47 multiple myeloma cell lines against the NCATS MIPE library collection: KMS21BM_JCRB cell viability assay (AID 1918974). The note with it: ATP luminescence, 48 h; viability: at 45.8 µM (top of the series) unless noted. The procedure, abridged:
as §1

Records with an inconclusive call do not appear. Activity calls are given as the source filed them. Calls come from the whole dose curve; as a rule, active = well fitted curve in the direction sought with a large enough effect; inconclusive = small, poorly fitted or top-dose-only effect, or another doubt; inactive = no such curve, though single readings can be large; an effect the other way counts as inactive or inconclusive.
Potency is the fitted concentration of half-maximal effect.

Take `NC(=O)[C@@H](CCC(F)(F)F)N(Cc1ccc(-c2ncon2)cc1F)S(=O)(=O)c1ccc(Cl)cc1`: the Potency entry in test [1], in [2], in test [3], in test [5] and in [6] was “inactive” throughout. The Potency in test [4] is 26.4 µM (active).

As for `C[N+](C)(C)CC(=O)O`, the Potency result in test [1], in test [7], in test [8], in [3], in [9] and in test [10] was “inactive” in each case. Also, the Potency entry in [11] was “inactive”.

With `Nc1ncnc2c1nc(Cl)n2[C@@H]1O[C@H](CO)[C@@H](O)[C@@H]1O`, the Potency in test [1] is 14.8 µM (active); in test [2], 14.8 µM (active); in test [3], 6.62 µM (active); in test [12] it was 16.6 µM (active); in test [4] it was 2.09 µM (active); in test [13], 16.6 µM (active). In addition, the Potency was 18.7 µM (active) in test [9]; 7.43 µM (active) in test [14]; 20.9 µM (active) in [5]; 23.5 µM (active) in test [15]; 14.8 µM (active) in test [10]; 4.69 µM (active) in [16]. The Potency in test [6] is 20.9 µM (active); in test [17] it was 18.7 µM (active); in [18], 7.43 µM (active); in test [11], 8.33 µM (active).

For `C[C@]12CC[C@@H]3c4ccc(O)cc4CC[C@H]3[C@H]1C[C@@H](O)[C@H]2O`, the Potency entry in [1], in test [8], in [19], in [9], in test [16] and in test [11] was “inactive” throughout. The Potency in test [2] is 18.7 µM (active); in test [6] it was 0.0418 µM (active); in test [17] it was 13.2 µM (active).

Consider `O=c1cc(-c2ccccc2)oc2cc(O)c(O)c(O)c12`, for which the Potency entry in [1], in [2], in [7] and in [10] was “inactive” each time. The Potency in test [9] is 20.9 µM (active); in test [14] it was 20.9 µM (active); in test [17] it was 23.5 µM (active).

For the compound `CCS(=O)(=O)N1CC(CC#N)(n2cc(-c3ncnc4[nH]ccc34)cn2)C1`, the Potency entry in test [1], in test [7], in [9], in test [14] and in [16] was “inactive” throughout. Moreover, the Potency in [8] was 0.105 µM (active); in test [3], 11.8 µM (active); in test [19], 16.6 µM (active); in [4], 0.418 µM (active); in test [13] it was 11.8 µM (active); in test [15], 18.7 µM (active). The Potency in [6] was 16.6 µM (active).

On to `Clc1ccc(CCC(Cn2ccnc2)Sc2c(Cl)cccc2Cl)cc1` (stereo not drawn), for which the Potency in [1] is 13.2 µM (active); in [2] it was 18.7 µM (active); in test [14], 16.6 µM (active); in test [5], 18.7 µM (active); in test [10] it was 14.8 µM (active); in test [20], 23.5 µM (active).

As for `CCCCCNC(=O)N1CCC(CN(Cc2ccc(Cl)cc2)Cc2ccc([N+](=O)[O-])s2)C1` (stereo not drawn), the Potency is 20.9 µM (active) in test [1]; 18.7 µM (active) in test [2]; 23.5 µM (active) in test [13]; 20.9 µM (active) in test [14]; 20.9 µM (active) in [5]; 18.7 µM (active) in test [10]. The Potency in [6] was 23.5 µM (active); in test [17] it was 20.9 µM (active); in test [18] it was 18.7 µM (active).

For the compound `O=c1c(-c2ccc(O)cc2)coc2cc(O)ccc12`, the Potency entry in test [1], in test [7], in test [8], in test [19], in test [12] and in test [4] was “inactive” each time. For the same compound, the Potency entry in [9], in test [14], in [5], in test [10] and in test [11] was “inactive” each time.

Turning to `COc1cccc2c1CCCC2CCCN1CCN(C2CCCCC2)CC1` (stereo not drawn), the Potency was 18.7 µM (active) in test [2]; 18.7 µM (active) in test [7]; 18.7 µM (active) in test [3]; 16.6 µM (active) in test [4]; 20.9 µM (active) in test [13]; 18.7 µM (active) in test [14]. For the same compound, the Potency is 16.6 µM (active) in [5], 23.5 µM (active) in [15], 16.6 µM (active) in test [10] and 14.8 µM (active) in [17].

In the case of `O=c1cc(-c2ccccc2)oc2cc(O)cc(O)c12`, the Potency in test [1] was 26.4 µM (active); in [7], 20.9 µM (active). The Potency entry in test [3], in test [9] and in test [11] was “inactive” each time.

Consider `COc1cc(NC(=O)c2ccc(-c3ccc(Cl)cc3)o2)cc(OC)c1`, for which the Potency in test [2] is 20.9 µM (active); in [7] it was 16.6 µM (active); in [8], 2.96 µM (active); in [3], 14.8 µM (active); in test [4] it was 8.33 µM (active); in test [9], 2.96 µM (active). The Potency is 2.96 µM (active) in [14], 20.9 µM (active) in test [10] and 2.64 µM (active) in test [11]. For the same compound, in test [6], the Potency result was “inactive”.

For `Clc1cc(Cl)cc(CNc2ncncc2-c2ccc3c(c2)OCO3)c1`, the Potency in test [1] is 16.6 µM (active); in [19], 16.6 µM (active); in [4], 16.6 µM (active); in test [5], 18.7 µM (active). Further, the Potency result in test [18] is “inactive”.

The values are drawn from PubChem BioAssay (NCATS).
